# Source: PubChem
# V-ATPase pHluor: alters yeast V-ATPase proton transport | 350,000 tested, 0.37% active | response, % at 10 µM | S. cerevisiae, pHLuorin cytosolic pH fluorescence; in the data active means response mostly above about 7.3%, no sharp cut-off; inactive means mostly below about 5.4%; further: actives read high
# TIM10 inh: inhibits growth of TIM10 yeast strain | inhibition, % at 10 µM | S. cerevisiae TIM10 strain growth, BacTiter-Glo luminescence, 24 h | AID 463195 | 330,000 tested, 1.4% active;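 active means inhibition of 40% or more at the single tested concentration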;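 further: wild-type TIM10 isogenic control strain grown at permissive 25 °C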
# tim23-1 inh: growth inhibitors of tim23-1 mutant yeast; AID 463212; 330,000 tested, 1.3% active; S. cerevisiae tim23-1 growth, BacTiter-Glo luminescence, 24 h; inhibition, % at 20 µM;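 active means growth inhibition of the mutant yeast at or above 50%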;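 further: temperature-sensitive mutant grown at 25 °C; plate controls were DMSO-treated mutant yeast for no effect and medium wells lacking yeast for full effect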
# NALP1 yeast inh: NALP1 inhibition | S. cerevisiae NALP1/ASC/caspase-1 growth, X-gal OD620, 72 h | AID 2071 | inhibition, % at 10 µM | 280,000 tested, 0.61% active; in the data active means inhibition mostly above about 24%, no sharp cut-off; inactive means mostly below about 32%
# NALP3 yeast inh: blocks the NALP3 inflammasome reconstituted in yeast. 330,000 tested, 0.39% active. inhibition, % at 10 µM. Yeast reconstituted NLRP3/ASC/caspase-1, beta-gal luminescence, 24 h. AID 2825;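 active means inhibition of 50% or more; inactive means inhibition below 50%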;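 further: plate controls were induced DMSO wells for no effect and uninduced yeast grown without galactose for full effect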
# tim10-1 inh: inhibits growth of tim10-1 mutant yeast | S. cerevisiae tim10-1 ts strain growth, BacTiter-Glo, 24 h | inhibition, % at 20 µM | 330,000 tested, 2.2% active | AID 463190;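 active means inhibition of at least 40%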;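 further: mutant grown at 25 °C; 0% = DMSO wells with yeast and 100% = wells holding no yeast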
# tim10-1 conf: confirmation of tim10-1 mutant yeast growth inhibitors | AID 463213 | 7,400 tested, 56% active | S. cerevisiae tim10-1 ts strain growth, BacTiter-Glo, 24 h | inhibition, % at 20 µM | shares compounds with tim10-1 inh;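 active means inhibition of yeast growth at or above a set limit in either of two repeat tests at 20 µM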;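 further: tim10-1 mutant grown at permissive 25 °C to find synthetic lethal compounds; 0% = DMSO yeast wells and 100% = medium wells without yeast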
# tim10 confirm: TIM10 yeast growth inhibition, confirmed | S. cerevisiae tim10 strain growth, BacTiter-Glo luminescence, 24 h | 4,600 tested, 63% active | inhibition, % at 10 µM | shares compounds with TIM10 inh | AID 463215;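 active means inhibition of yeast growth at or above a set limit in either of two replicates at 10 µM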;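 further: this counterscreen used the strain with wild-type TIM10; 0% = yeast with DMSO and 100% = medium wells lacking yeast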
# tim23-1 confirm: confirmation of tim23-1 mutant yeast growth inhibitors. shares compounds with tim23-1 inh. S. cerevisiae tim23-1 growth, BacTiter-Glo luminescence, 24 h. inhibition, % at 20 µM. 4,400 tested, 83% active. AID 463218;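 active means inhibition above about 39% in either of two replicate wells at 20 µM, limit read from the data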;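 further: temperature-sensitive tim23-1 mutant grown at 25 °C; 0% = DMSO wells with yeast and 100% = medium wells without yeast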
# The depositor's hits bear a star; . = no result shown. Shown are actives, neighbours in structure and some others; about 4.2% of the full set was active somewhere.
SMILES,V-ATPase pHluor,TIM10 inh,tim23-1 inh,NALP1 yeast inh,NALP3 yeast inh,tim10-1 inh,tim10-1 conf,tim10 confirm,tim23-1 confirm
CC(Cc1c[nH]c2ccccc12)C(=O)NCc1ccco1 (stereo not drawn),6,-17,11,23,-8,7,.,.,.
O=C(COC(=O)C1CC2CCCC(C1)C2=O)NNC(=O)c1ccccc1F (stereo not drawn),-1,-2,-9,.,1,-20,.,.,.
O=C(COc1ccc(Br)cc1CO)Nc1ccc(S(=O)(=O)N2CCCCC2)cc1,7,39,53*,.,1,40*,50*,.,61*
CC(CN1C(C)CCCC1C)OC(=O)c1ccc(Cl)cc1Cl (stereo not drawn),1,-9,-7,1,12,-11,.,.,.
O=C(NC(=S)N1CCN(Cc2ccc3c(c2)OCO3)CC1)c1cccc(Br)c1,0,56*,54*,27,27,51*,35*,18,47*
CCCCCCCCCC[N+](C)(C)CC/C=C1/c2ccccc2Sc2ccc(Cl)cc21,2,83*,92*,23,2,98*,97*,86*,94*
CC[N+]1(C)CCC(O)(c2ccc(OC)cc2)C(C(=O)c2ccc(OC)cc2)C1 (stereo not drawn),1,.,.,.,.,.,.,.,.
COc1ccc(CCNc2oc(-c3ccco3)nc2C#N)cc1,-1,52*,64*,9,42,42*,-5,37*,68*
Nc1ccc(S(=O)(=O)c2ccccc2)nc1,-1,1,-3,-1,-1,-8,.,.,.
c1cc(SC2CCCCC2)cc(-c2nc3cnccn3c2NC2CCCCC2)c1,1,17,34,.,-9,20,.,.,.
O=C(COc1ccccc1[N+](=O)[O-])N1CCN(c2ccccn2)CC1,0,6,15,.,-2,15,.,.,.
CC(C)(C)OC(=O)C[C@@H]1C/C=C\C[C@@H](CC(=O)N(CCO)Cc2ccccc2)C(=O)N2CCC[C@@H]2COC1=O,5,0,2,.,31,-6,.,.,.
COc1ccc(S(=O)(=O)N2CCCCC2)cc1NC(=O)[C@@H]1CCCN1C(=O)c1cccs1,2,11,8,.,9,5,.,.,.
Cc1ccc(/C(N)=N/OC(=O)CCc2ccccc2)cc1,7,55*,75*,2,18,46*,49*,60*,61*
CC1=NN(CCc2ccccn2)C(=O)CC1,3,14,-4,.,10,-8,.,.,.
N#C/C(=C\c1ccccc1[N+](=O)[O-])C(=O)NC1CCCCC1,1,72*,76*,-16,22,75*,84*,83*,73*
Cc1ccc(C)c(NC(=O)NNS(=O)(=O)c2ccc(C)c(C)c2)c1,-2,6,-3,-5,0,0,.,.,.
O=C(NCc1cccnc1)/C(=C/c1ccc(-c2ccc(Cl)cc2)o1)S(=O)(=O)c1ccccc1,10,53*,59*,6,-9,52*,48*,49*,57*
O=C(NCc1cc([N+](=O)[O-])ccc1O)c1cccnc1Sc1ccccc1Cl,-6,6,20,0,15,28,.,.,.
CCCCNc1c(-c2ccc(OC)c(SC(C)CC)c2)nc2cnccn12 (stereo not drawn),-6,.,.,.,.,.,.,.,.
N#CCCn1cc(/C=N/N=C2\NC(=O)C(CC(=O)O)S2)c(-c2ccc(F)cc2)n1 (stereo not drawn),.,-2,6,6,-12,-8,.,.,.
N#C/C(=C\c1ccco1)Sc1nc2ccccc2s1,5,56*,58*,-12,49,50*,58*,44*,51*
COc1cccc(-n2cnc3scc(-c4cccs4)c3c2=O)c1,-2,28,52*,3,-3,43*,42*,.,50*
CCOC(=O)c1nnc(-c2cccs2)nc1Oc1ccccc1C(=O)OC,-3,49*,51*,3,19,41*,27,35*,50*
O=C(Nc1ccccc1)c1nnsc1S(=O)c1ccc(Cl)cc1 (stereo not drawn),15,94*,56*,-1,41,92*,92*,98*,98*
SMILES,V-ATPase pHluor,TIM10 inh,tim23-1 inh,NALP1 yeast inh,NALP3 yeast inh,tim10-1 inh,tim10-1 conf,tim10 confirm,tim23-1 confirm
CCOC(=O)c1ccc2[nH]c3c(c2c1)CCCC3C(=O)OCC (stereo not drawn),-6,19,34,4,31,30,.,.,.
N/C(=N\OC(=O)CCc1ccccc1)c1ccc(Br)cc1,4,61*,65*,-2,10,47*,56*,55*,46*
O=C(Nc1ccccc1C(=O)NC1CC1)c1ccc([N+](=O)[O-])o1,5,40,64*,.,10,48*,34*,.,66*
O=S(=O)(Cc1ccccc1)NCc1cccnc1,-6,-9,22,.,-2,1,.,.,.
C[C@@H]1CN([C@@H](C)CO)C(=O)c2cc(Br)cnc2O[C@H]1CN(C)C(=O)c1ccc2c(c1)OCO2,2,.,.,.,.,.,.,.,.
N/C(=N\OC(=O)CCc1ccccc1)c1ccccc1Cl,.,47*,56*,4,6,64*,60*,42*,48*
O=C(CC12CC3CC(CC(C3)C1)C2)NCc1ccncc1,-4,-2,11,7,11,22,.,.,.
O=C(O)Cn1nc2c3c(cccc3c1=O)-c1ccccc1-2,-2,5,4,13,17,7,.,.,.
CC(=O)Oc1ccc2occ(C(=O)c3ccccc3)c2c1,-1,-10,17,.,44,-20,.,.,.
COC(=O)N1C(=O)[C@](c2ccccc2)(C(C)C)N1C(=O)OC,1,23,23,18,11,20,.,.,.
O=C(CSc1nc(N2CCOCC2)nc(N2CCOCC2)n1)Nc1ccccc1F,-2,-8,3,-2,9,-6,.,.,.
COc1ccc(NCc2nc3ccccc3n2CCOc2ccccc2)cc1,1,14,77*,33,28,49*,40*,.,81*
COc1ccc(-[n+]2c(C)cc(/C=C3\Sc4ccccc4N3C)cc2C)cc1,8,66*,82*,28*,12,77*,76*,67*,84*
N#C/C(=C\c1ccc(F)c(Br)c1)C(=O)NC1CC1,3,44*,84*,2,12,48*,46*,58*,74*
CCN1C(=O)/C(=C\c2ccc3c(c2)OCO3)C(C(=O)OC)=C1C,0,56*,50,-8,27,47*,45*,43*,62*
